# Bioassay records (PubChem BioAssay)
# A selection: hits, their analogues and other compounds. The true share with any hit is near 1.4%.
# RecA intein inh = inhibitors of M. tuberculosis RecA intein splicing | P9WHJ3 | cell-free RecA intein splicing, fluorescence | inhibition, % (no concentration beside the values) | 0.75% of 290,000 active | AID 2221; in the data active = inhibition above about 30%
# Target sequence (P9WHJ3 whole entry, looked up): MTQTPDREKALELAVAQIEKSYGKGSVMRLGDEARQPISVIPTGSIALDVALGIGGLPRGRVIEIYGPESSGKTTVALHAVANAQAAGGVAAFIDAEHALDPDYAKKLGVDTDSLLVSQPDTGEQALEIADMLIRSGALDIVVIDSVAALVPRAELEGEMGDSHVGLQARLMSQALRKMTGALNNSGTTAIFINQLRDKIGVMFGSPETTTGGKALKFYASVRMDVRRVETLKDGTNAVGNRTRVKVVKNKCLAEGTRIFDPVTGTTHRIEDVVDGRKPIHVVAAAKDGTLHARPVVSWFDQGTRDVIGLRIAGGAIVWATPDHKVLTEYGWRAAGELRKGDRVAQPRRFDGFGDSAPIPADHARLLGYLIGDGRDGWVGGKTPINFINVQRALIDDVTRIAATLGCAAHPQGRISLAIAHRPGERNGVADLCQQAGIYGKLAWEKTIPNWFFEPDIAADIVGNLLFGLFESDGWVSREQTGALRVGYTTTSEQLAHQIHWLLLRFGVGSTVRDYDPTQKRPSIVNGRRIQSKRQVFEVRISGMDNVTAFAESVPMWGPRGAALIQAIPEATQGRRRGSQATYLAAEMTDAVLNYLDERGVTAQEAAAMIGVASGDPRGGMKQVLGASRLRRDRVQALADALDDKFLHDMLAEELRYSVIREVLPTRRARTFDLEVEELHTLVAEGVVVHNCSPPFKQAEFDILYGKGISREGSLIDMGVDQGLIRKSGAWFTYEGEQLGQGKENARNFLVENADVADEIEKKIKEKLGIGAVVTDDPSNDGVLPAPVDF
# Mtb hypoxia rep = inhibitors of hypoxia-regulated fluorescent reporter in Mycobacterium tuberculosis | fluorescence inhibition, % (no concentration beside the values) | 0.1% of 300,000 active | M. tuberculosis hypoxia-regulated fluorescent reporter, fluorescence; in the data active = fluorescence inhibition mostly above about 23%, no sharp cut-off; inactive = mostly below about 17%
# PrPC surface inh = reduces human prion protein on the cell surface; AID 720596; cell surface PrPC, TR-FRET read-out; 0.43% of 370,000 active; inhibition, % at 13.8 µM; in the data active = inhibition above about 24%
# BJeLR viability = kills HRASV12-expressing BJeLR cells; BJeLR (HRASV12) viability, CellTiter-Glo ATP luminescence, 48 h; inhibition, % (concentration not given with the values); 0.17% of 300,000 active; in the data active = inhibition above about 50%
# PrP 5UTR inh = inhibition of PrP 5' UTR reporter expression | cell-based PrP 5' UTR mRNA reporter, plate reader | inhibition, % (test concentration not listed) | 0.35% of 340,000 active | AID 488862; in the data active = inhibition above about 52%
# 3CLpro inhibitor = SARS-CoV 3CLpro protease inhibition | P0C6X7 | recombinant SARS-CoV 3CLpro, quenched FRET peptide cleavage | inhibition, % at 6 µM | 0.14% of 290,000 active | AID 1706; in the data active = inhibition above about 12%
# PrPC confirm = cell surface PrPC inhibition, TR-FRET confirmation. shares compounds with PrPC surface inh. cell surface PrPC level. inhibition, % at 13.8 µM. 65% of 1,500 active. AID 743200; in the data active = inhibition above about 25%
# LD9 tox = counter-screen for PrPc inhibitors: cytotoxicity in LD9 cells; 29% of 1,500 active; inhibition, % at 13.8 µM; luminescence viability; AID 743201; shares compounds with PrPC surface inh; in the data active = inhibition above about 9.5%
# Numbers stand for hits; 0 = inactive; - = not tested or not shown.
SMILES,RecA intein inh,Mtb hypoxia rep,PrPC surface inh,BJeLR viability,PrP 5UTR inh,3CLpro inhibitor,PrPC confirm,LD9 tox
COc1ccc(C(=O)Nc2ccc(S(=O)(=O)N3CCCCC3)cc2)cc1OC,0,-,0,0,0,0,-,-
O=C(O)CC1S/C(=N/N=Cc2ccc(-c3ccc(Cl)c([N+](=O)[O-])c3)o2)NC1=O (stereo not given),-,0,-,-,-,-,-,-
COc1ccc(C(=O)Nc2c(O)ccc3ccccc23)cc1OC,0,0,0,0,0,-,-,-
COc1c(O)cccc1C(O)C1CCN(CCc2ccc(F)cc2)CC1 (stereo not given),-,0,-,-,-,-,-,-
CCCN(c1ccc(OCC)cc1)S(=O)(=O)c1ccc2c(c1)NC(=O)CO2,0,0,55.1,0,0,0,56.5,0
N#Cc1ccccc1OCCCN1CCC(Cc2ccccc2)CC1,0,0,26,0,0,0,0,10
Cc1ccccc1N1C(=O)C(Cl)=C(N2CCN(c3ccccc3)CC2)C1=O,0,0,0,0,0,0,-,-
COc1ccc(OCCNC(=O)c2ccc3nc(C)c(N(C)C(=O)CCc4ccccc4)n3c2)cc1,-,-,59.4,-,-,-,0,0
COc1ccc(CN2C(=O)C3Cc4c([nH]c5ccccc45)C(C)(C)N3C2=O)cc1 (stereo not given),-,0,-,-,-,-,-,-
CC(C)(C)c1csc(NC(=O)c2ccc(Cl)s2)n1,0,-,40,0,0,0,45,0
Cc1cc(Br)cn2c(Cc3ccccc3)c(-c3cccc(Cl)c3)nc12,-,-,0,-,-,-,-,-
Brc1ccc2ncnc(NCc3ccco3)c2c1,0,0,26,0,0,0,32,13
Cc1ccc(S(=O)(=O)c2ncccc2[N+](=O)[O-])cc1,0,-,70.7,0,0,0,54.6,97.7
CCc1nc(SCCO)c2oc3ccccc3c2n1,0,-,0,0,0,0,-,-
CNc1ncc(C(=O)c2ccc(Br)cc2)s1,0,0,26.2,0,0,0,45.7,0
CC(=NNC(=O)c1cc(-c2ccncc2)nc2ccccc12)c1ccc(OC(F)F)cc1,-,0,-,-,-,-,-,-
COc1cccc(S(=O)(=O)Nc2ccc3c(c2)OCCO3)c1,0,0,0,0,0,0,-,-
COc1cc2cnncc2cc1OC,0,0,0,0,0,0,-,-
N=c1c2c(-c3ccccc3)c(-c3ccccc3)n(Cc3ccco3)c2ncn1CCCn1ccnc1,0,-,27,52,0,0,0,19
O=C(NC1CCCCC1)C1CC=CC2CCN(Cc3ccccc3)C(=O)C21 (stereo not given),-,0,-,-,-,-,-,-
CCOc1ccccc1N=C1SCC(C)N1C(=O)C1CCN(c2ncnc3sc(C)c(C)c23)CC1 (stereo not given),-,0,40,-,0,-,56,0
Cc1ccccc1N1C(=O)CC(Sc2nnc(-c3ccccc3)o2)C1=O (stereo not given),0,0,30.3,0,0,0,0,0
COc1ccc(NC(=O)c2cccc(-c3ccc(O)cc3)c2)cn1,-,-,33.3,0,0,0,0,0
O=C(Cc1ccc(Cl)cc1)NN=Cc1ccccc1,-,0,-,-,-,-,-,-
CCCNC(=O)c1ccc2c(=O)c(O)c(-c3ccc(Cl)c([N+](=O)[O-])c3)[nH]c2c1,0,-,0,0,0,-,-,-
SMILES,RecA intein inh,Mtb hypoxia rep,PrPC surface inh,BJeLR viability,PrP 5UTR inh,3CLpro inhibitor,PrPC confirm,LD9 tox
CN(C)c1cccc(C(=O)NN=Cc2ccsc2)c1,-,0,-,-,-,-,-,-
NC(=O)C1=C[C@@H](c2coc3ccccc3c2=O)C[C@@H](OCCCCO)O1,0,-,27,0,0,0,32,0
Cc1ccc2nc(C)c(C(=O)NN=Cc3cccs3)cc2c1,-,0,-,-,-,-,-,-
CC(NC(=O)c1nc[nH]c1C(=O)NC(Cc1ccccc1)C(=O)OC(C)(C)C)c1ccccc1 (stereo not given),-,0,-,-,-,-,-,-
O=S(=O)(NCc1ccccc1)C1CC2C=CC1C2 (stereo not given),-,0,-,-,-,-,-,-
COc1cc2cc(Br)cc(Br)c2nc1C,0,-,63,0,0,0,89,0
O=C(Nc1ccc2c(c1)OCO2)c1ccc2sc([C@@H]3O[C@H](CO)[C@H](O)[C@H](O)[C@H]3O)nc2c1,-,-,0,-,-,-,-,-
O=C1C(Cl)=C(N2CCCCCC2)C(=O)N1c1ccccc1Cl,0,0,0,0,0,0,-,-
Clc1ccc(CSc2nnc(-c3ccc4c(c3)OCO4)o2)cc1,0,-,0,0,0,0,-,-
CCOc1ccc(/C(O)=C2/C(=O)C(=O)N(c3ccccn3)C2c2ccc(C)cc2)c(C)c1 (stereo not given),0,0,40,0,0,0,52,0
CC1CN(C(C)CO)C(=O)c2cccc(NC(=O)c3ccc(-c4nccs4)cc3)c2OC1CN(C)C(=O)Nc1cccc2ccccc12 (stereo not given),-,0,-,-,-,-,-,-
N#CCC(Cc1ccccc1)N1CCC(NC(=O)OCc2ccccc2)CCC1=O (stereo not given),-,0,-,-,-,-,-,-
COc1ccc(-c2cnnn2-c2ccc(NC(=O)c3ccc(S(=O)(=O)N4CCCCC4)cc3)cc2)cc1OC,0,0,32,0,0,0,0,0
CCCSc1nc(N)c(C#N)c(-c2ccc(C)cc2)c1C#N,0,-,0,0,0,0,-,-
COc1ccc(NC(=O)c2cc(-c3cc(Cl)ccc3OC)n[nH]2)c(OC)c1,-,-,28,-,-,-,0,0
COCc1ccccc1C1=CC(=O)CC(c2ccc(OC)cc2)C1 (stereo not given),-,0,-,-,-,-,-,-
COc1cccc2cc(C(=O)C3=C(O)C(=O)N(CCN(C)C)C3c3ccc(Cl)cc3)oc12 (stereo not given),0,0,40.6,0,0,0,52.0,0
C(=NNc1nc2ccccc2[nH]1)c1ccccn1,-,0,-,-,-,-,-,-
Cc1ccc(NC(=O)c2cc(S(=O)(=O)N(C)C)ccc2N2CCCC2)cc1S(=O)(=O)N(C)C,0,0,44,0,0,-,37,0
O[C@@H]1[C@@H](O)C=C2CCN3Cc4cc5c(cc4[C@H]1C23)OCO5 (stereo not given in full),-,-,89,-,0,-,92,28
COc1ccc(C2C=CCN(S(=O)(=O)c3ccc(-c4ccccc4)cc3)CC(=O)N2Cc2ccc(F)cc2)cc1 (stereo not given),-,0,-,-,-,-,-,-
CC(=O)N(Cc1cc2c(C)cc(C)cc2[nH]c1=O)C1CCCCC1,0,0,0,0,0,0,-,-
CCC(=O)NC(c1ccc(C)cc1)c1ccc2cccnc2c1O (stereo not given),0,-,30,0,0,0,31,28
CN(c1ccccc1)S(=O)(=O)c1ccc(NC(=O)c2nc(S(C)(=O)=O)ncc2Cl)cc1,0,-,41.2,0,0,0,93.3,97.8
